This is a sample that favours compounds with a hit; in the whole collection about 1.6% have one here.
KCNQ2 pot – enhances the rat KCNQ2 potassium channel; O88943; CHO-K1 KCNQ2, FluxOR thallium flux fluorescence; stronger effect = higher value; B-score at 10 µM; 310,000 tested, 0.54% active; AID 2239;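 active = fluorescence ratio B-score at least 3 SD of library B-scores, with initial fluorescence B-score within 3 of them, cut at about 5.3 in these data; same plate scores as AID 2156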;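 also: B-score of peak minus minimum over baseline fluorescence ratio after K+ and Tl+ stimulus; positive B-score means potentiation of KCNQ2 with more thallium influx and brighter signal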
KCNQ2 inh – KCNQ2 (rat) channel inhibition | 310,000 tested, 1.1% active | B-score at 10 µM | O88943 | CHO-K1 KCNQ2, FluxOR thallium flux, 20 min; stronger effect = lower value;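 active = fluorescence ratio B-score at most minus 3 library SDs, with starting brightness B-score within 2 library SDs, cut at about -5.5 in these data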
Kir21 conf inh – confirmation of mouse Kir2.1 potassium channel inhibitors | shares compounds with KCNQ2 pot | Kir2.1-expressing cells, FluxOR thallium flux fluorescence; stronger effect = lower value | Tl flux remaining, % of negative control (stronger effect = lower value), % at 10 µM | 2,300 tested, 41% active;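 active = Primary-screen hit whose thallium flux fell at least 3 control SD below untreated wells in both duplicates, with normal baseline fluorescence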;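 also: 0% = blank wells without stimulus and 100% = stimulated no-compound controls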
HEK293 Tl flux – parental HEK293 activity in Kir2.1 inhibitor counter-screen; shares compounds with KCNQ2 pot; parental HEK293 cells, FluxOR thallium flux fluorescence; 0% = unstimulated blank wells; FluxOR signal as % of negative control (100 = no effect), % at 10 µM; 2,300 tested, 19% active; AID 2105;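 active = dye signal at least 3 control SD above or below untreated wells in both duplicates, raw fluorescence within 3, either direction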;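 also: percent is based on the flux ratio of peak minus minimum fluorescence over baseline F0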
CHO-K1 ctr – parental CHO-K1 activity in KCNQ2 potentiator counter-screen | 1,200 tested, 43% active | parental CHO-K1 cells, FluxOR thallium flux fluorescence; zero = vehicle mean+3SD, 100% = vehicle-minus-blank window | activity increase over 3SD of controls, % at 10 µM | shares compounds with KCNQ2 pot;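 active = signal rise of at least 3 SD above the untreated control mean, in both duplicate wells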;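 also: counter screen of KCNQ2 potentiator hits so any rise reflects channel-independent effects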
KCNQ1 pot spec – tests whether KCNQ2 potentiators also act on human KCNQ1; shares compounds with KCNQ2 pot; CHO KCNQ1 stable, FluxOR thallium flux fluorescence; beyond 3SD, as % of vehicle-control signal; activation over 3SD threshold, % at 10 µM; 1,200 tested, 28% active; AID 2283;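 active = fluorescence ratio rise of at least 3 SD of vehicle wells above their mean, in both replicate wells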;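 also: 0% = vehicle mean plus 3 SD and 100% = vehicle minus unstimulated blank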
KCNQ2 pot confirm – confirmation of rat KCNQ2 potassium channel potentiators. shares compounds with KCNQ2 pot. CHO-KCNQ2 cells, FluxOR thallium flux fluorescence. potentiation, less the hit threshold, % at 10 µM. 1,200 tested, 68% active. AID 2287;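 active = fluorescence ratio rising 3 SD or more over the vehicle control mean in both replicates, plus primary screen hit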;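 also: peak minus minimum thallium fluorescence divided by baseline after K/Tl stimulus; 0% = vehicle mean plus 3 SD and 100% = vehicle minus unstimulated blank difference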
Kir21 spec – tests whether KCNQ2 potentiators also affect mouse Kir2.1 | shares compounds with KCNQ2 pot | 1,200 tested, 2% active | activity over 3SD threshold, % at 10 µM | HEK293 Kir2.1, FluxOR thallium flux fluorescence;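 active = fluorescence ratio rise of at least 3 SD above the vehicle-control mean, seen in both replicates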;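 also: 0% = vehicle mean plus 3 SD and 100% = vehicle minus no-stimulus blank window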
KCNQ2 W236L MoA – potentiates the retigabine-insensitive rat KCNQ2 W236L mutant channel; shares compounds with KCNQ2 pot; current increase over 3SD of negative controls (%), stronger effect = higher value, % at 25 µM; 940 tested, 10% active; CHO KCNQ2-W236L, automated patch clamp current;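 active = current increase at least 3 SD of the untreated controls above them in both duplicate recordings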
Numbers without * were called inactive; i = inactive; . = no result given.

SMILES	KCNQ2 pot	KCNQ2 inh	Kir21 conf inh	HEK293 Tl flux	others
Cc1ccc(-n2cc(CNCCCn3cccn3)c(-c3cccc(C)c3)n2)cc1	.	i	.	.
COc1ccccc1NC(=O)c1c(N=Cc2ccccc2O)cnn1C	11.6*	i	i	i	CHO-K1 ctr=46.6*;KCNQ1 pot spec=64.1*;KCNQ2 pot confirm=-12.1;Kir21 spec=-28.4
O=c1c(-c2ccc(Cl)cc2)[n+]([O-])c2ccccc2n1O	6.29*	i	i	220.5%*	CHO-K1 ctr=-11.7;KCNQ1 pot spec=-23.0;KCNQ2 pot confirm=-1.5;Kir21 spec=-43.0;KCNQ2 W236L MoA=i
O=C(Nc1ccncc1)C1CCN(S(=O)(=O)c2ccccc2C(F)(F)F)CC1	0.84	i	.	.
CCn1c(SC(C)C(=O)N2CCOCC2)nc2sc(C)c(C)c2c1=O (configuration not stated)	1.08	i	.	.
Cc1cc(SCC(=O)OCC(=O)N2CCCC2=O)c(C)cc1Br	1.06	i	i	i
O=C(O)C[C@H](O)C[C@H](O)/C=C/c1c(C2CC2)nc2ccccc2c1-c1ccc(F)cc1	1.51	i	.	.
O=C(CSc1nc(=O)[nH]c2c1CCCC2)Nc1ccc(F)cc1F	.	i	.	.
Cc1ccc(CN2CCCN(Cc3cc(C)ccc3C)S2(=O)=O)cc1	7.33*	i	i	i	CHO-K1 ctr=-26.0;KCNQ1 pot spec=-20.2;KCNQ2 pot confirm=-22.1;Kir21 spec=-27.1
CCCCOc1ccc(Br)cc1CSC(=N)N	0.15	i	20.0%*	i
C/C=C(\C)C(=O)OC1c2c(ccc3ccc(=O)oc23)OC(C)(C)C1OC(C)=O (configuration not stated)	1.29	i	.	.
Oc1c(Cl)cc(Cl)c2c1NCCC2	6.29*	i	i	i	CHO-K1 ctr=4.8*;KCNQ1 pot spec=1.6*;KCNQ2 pot confirm=6.1*;Kir21 spec=-41.5;KCNQ2 W236L MoA=i
O=c1c2ccccc2c(/C=N/c2n[nH]c(CCCO)n2)c(O)n1-c1ccccc1Cl	0.14	i	.	.
CC12CCC(=O)N1C(C(=O)NCCc1ccc(S(N)(=O)=O)cc1)CS2 (configuration not stated)	0.32	i	.	.
CCOc1ccc2nc(N3CCCCCC3)sc2c1	1.02	i	.	.
Cc1ccc(S(=O)(=O)c2c(N)n(NC(=O)c3ccccc3C)c3nc4ccccc4nc23)cc1	5.26	i	i	i	CHO-K1 ctr=98.1*;KCNQ1 pot spec=-8.0;KCNQ2 pot confirm=-3.4;Kir21 spec=-39.0;KCNQ2 W236L MoA=i
CCCCCCCCCCCCCCCC[N+](C)(C)CC	.	i	52.5%*	i
CN(C)C(=S)c1ccccc1	.	i	.	.
N=c1c2c3c(sc2ncn1Cc1ccco1)CCCCC3	0.74	i	.	.
COc1ccc(-c2cc3nc4c(c(N5CCC6(CC5)OCCO6)n3n2)CCC4)cc1	.	i	.	.
COc1ccc(COCC(O)CN(Cc2ccco2)Cc2ccccc2O)cc1 (configuration not stated)	.	i	.	.
C/C(=N\NC(=O)c1c[nH]c2ccccc12)c1ccccn1	.	i	.	.
O=C(O)COc1ccccc1/C=N/NC(=O)CSc1nc2ccccc2n1Cc1ccccc1Cl	2.33	i	i	73.0%*
CC(=O)c1ccc(NC(=S)N2CCN(S(=O)(=O)c3ccc(F)cc3)CC2)cc1	.	i	.	.
CC(=O)C(Sc1ncnc2sc3c(c12)CCCC3)C(C)=O	.	i	.	.
SMILES	KCNQ2 pot	KCNQ2 inh	Kir21 conf inh	HEK293 Tl flux	others
Cc1sc2ncnc(SCC(=O)c3cccs3)c2c1C	6.9*	i	i	i	CHO-K1 ctr=-17.1;KCNQ1 pot spec=-5.2;KCNQ2 pot confirm=-8.8;Kir21 spec=-31.1;KCNQ2 W236L MoA=i
Cc1ccc(C(C)NC(=O)C23CC4CC(CC(C4)C2)C3)cc1 (configuration not stated)	6*	i	i	i	CHO-K1 ctr=-4.1;KCNQ1 pot spec=64.6*;KCNQ2 pot confirm=6.5*;Kir21 spec=-22.4;KCNQ2 W236L MoA=i
C/C(=N\N(Cc1ccccc1)c1ccccc1)c1ccncc1	.	i	.	.
O=C(O)c1cc(-c2cccnc2)nc2ccc(Br)cc12	0.58	i	.	.
CCCCn1c(SCC(N)=O)nc2c(sc3ccccc32)c1=O	0.35	i	.	.
OC(CCN1CCCCC1)(c1ccccc1)C1CCCCC1 (configuration not stated)	.	i	.	.
CCOc1ccc(OCCOCCN2CCc3ccccc3C2)cc1	1.21	i	.	.
CCNC(=S)N1CCN(Cc2ccc3c(c2)OCO3)CC1	2.32	i	.	.
C=C(C)CSc1nnc(CCCCCNC(=O)OC(C)(C)C)o1	.	i	.	.
CSCC[C@H](NC(=O)Cc1c(C)c2cc3c4c(oc3cc2oc1=O)CCCC4)C(=O)O	0.62	i	.	.
Brc1ccc(-c2csc3ncnc(-n4nnc5ccccc54)c23)cc1	0.95	i	.	.
CCN1c2ccccc2S(=O)(=O)c2ccccc21	.	i	.	.
COc1cc(C(=O)OCC(=O)NC2CCCC2)cc(NC(=O)c2ccco2)c1OC	11.2*	i	i	i	CHO-K1 ctr=-8.9;KCNQ1 pot spec=-8.8;KCNQ2 pot confirm=-15.0;Kir21 spec=-18.4
Nc1nc(-c2cccnc2)nc2sc3c(c12)CCCC3	3.48	i	.	.
O=C(COC(=O)c1ccccc1)Nc1cc(Cl)ccc1Oc1ccccc1	.	i	.	.
Cc1[nH]c2ccccc2c1-c1nc2ccccc2[nH]c1=O	1.4	i	.	.
CN(C)NC(=O)c1ccsc1NC(=O)c1ccc(S(=O)(=O)N(C)C)cc1	1.85	i	.	.
O=C(Cc1ccccc1)Nc1cccc(N2CCCC2)c1	6.01*	i	i	i	CHO-K1 ctr=-23.4;KCNQ1 pot spec=-6.7;KCNQ2 pot confirm=21.1*;Kir21 spec=-27.3;KCNQ2 W236L MoA=0.1%*
Cc1ccc(Cc2c[nH]c(=S)s2)cc1	7.87*	i	i	386.0%*	CHO-K1 ctr=-3.3;KCNQ1 pot spec=-10.1;KCNQ2 pot confirm=62.6*;Kir21 spec=-17.5;KCNQ2 W236L MoA=i
CN1CCN(CC(O)Cn2c3ccccc3c3ccccc32)CC1 (configuration not stated)	.	i	.	.
N=C1/C(=C\c2ccc(-c3cc(Cl)cc(Cl)c3)o2)C(=O)N=C2SC=C(c3ccccc3)N12	0.75	i	.	.
COC(=O)c1ccc(C(=O)OC)c(NC(=O)COC(=O)C2CCCCC2)c1	0.28	i	.	.
COc1ccc(CCNC(=O)Cc2ccc([N+](=O)[O-])cc2)cc1OC	.	i	.	.
CCN(CC)CCCCN1c2ccccc2Sc2ccccc21	.	i	44.0%*	i
CN1CCCN(S(=O)(=O)c2cccc(C#N)c2)CC1	.	i	.	.
SMILES	KCNQ2 pot	KCNQ2 inh	Kir21 conf inh	HEK293 Tl flux	others
O=C(CSc1ccc(F)cc1)NC12CC3CC(CC(C3)C1)C2	.	i	.	.
Cc1cc(-n2c(C)cc(C(=O)CCl)c2C)no1	0.13	i	.	.
O=c1[nH]c(SCc2cccc(F)c2)nc2c1CCCC2	0.96	i	.	.
CCCCCCCNC(=O)C1(CC2CC(c3cccc(Br)c3)=NO2)CCN(C(=O)c2ccccc2)CC1 (configuration not stated)	.	i	.	.
COc1ccc(OCC(O)Cn2c(=N)n(Cc3ccccc3)c3ccccc32)cc1 (configuration not stated)	.	i	45.5%*	i
CC(C)(C)c1csc(SCC(=O)Nc2ccc(Cl)cn2)n1	6.96*	i	i	i	CHO-K1 ctr=12.7*;KCNQ1 pot spec=10.2*;KCNQ2 pot confirm=5.0*;Kir21 spec=-46.1;KCNQ2 W236L MoA=i
